# Bioassay records (PubChem)
# Hits are enriched below; roughly 0.4% of the tested compounds scored in any of these assays.
# UDG counter: blocks uracil-DNA glycosylase in AID counter-screen. FRET deamination/UDG coupled assay, UDG read, 4 h. Potency, µM (titrated, usually from 115 µM), for the others: top-dose activity change, negative = inhibition, actives largely listed as inhibitors. 91,000 compounds, 0.14% hits; also: nearly all actives have a fitted effect of over 65% in size
# AID inh: activation induced cytidine deaminase inhibition; Potency, µM (series often up to 115 µM), actives largely listed as inhibitors; AID 1347428; 91,000 compounds, 0.32% hits; AID deamination FRET fluorescence, UDG-coupled, 4 h; also: nearly all actives have a fitted effect of over 25% in size
# Target sequence (Q9GZX7 whole entry, looked up): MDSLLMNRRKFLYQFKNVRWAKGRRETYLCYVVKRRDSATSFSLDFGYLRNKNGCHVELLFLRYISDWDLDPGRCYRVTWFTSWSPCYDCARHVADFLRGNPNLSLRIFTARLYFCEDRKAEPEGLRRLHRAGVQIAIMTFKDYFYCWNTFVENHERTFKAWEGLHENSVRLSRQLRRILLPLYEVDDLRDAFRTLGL
# * hit, by the source's call; i = inactive; u = inconclusive; ! = not active in a repeat; [ ] = dose if it differs, or a comment. Calls follow the shape of the dose curve; as a rule, active = well fitted curve in the direction sought with a large enough effect; inconclusive = small, poorly fitted or top-dose-only effect, or another doubt; inactive = no such curve, though single readings can be large; an effect the other way counts as inactive or inconclusive. % is scaled to controls: 0 for no effect and ±100 for the full control effect; potency is read from the fitted curve at half-maximal effect.
SMILES,UDG counter,AID inh
NO,28.2µM*,39.8µM*
CC(C)(C)c1ccc(CSc2nc3c(c(=O)[nH]2)CCCC3)cc1,79.4µM*,i
CC1CCCC/C1=N\NC(=S)Nc1ccccc1C(F)(F)F (configuration not stated),-16.9%,i
c1cc(CNCC2CCCO2)c2cc[nH]c2c1 (configuration not stated),8.8%,i
Cc1ccc(CN(Cc2ccco2)C(=O)COc2c(C)cc(C)cc2C)cc1,-29.8%,u
COc1ccc2[nH]c(C)c(C(=O)CN3CCC(Cc4ccccc4)CC3)c2c1,89.1µM*,i
COc1ccc(Nc2nc3ccccc3nc2NS(=O)(=O)c2ccc(NC(C)=O)cc2)cc1OC,-2.9%,i
Cc1cc(C)c(OCC(=O)N(Cc2ccco2)Cc2ccco2)c(C)c1,-0.8%[57.5 µM],44.7µM*
Cc1ccccc1-c1noc(CSc2nnc(-c3ccncc3)n2-c2ccc(F)cc2)n1,u,i
CCN(C(=O)c1cc2c(=O)n3cccc(C)c3nc2s1)c1ccc(C)c(C)c1,-2.3%[57.5 µM],u
COc1ccc(C(=O)Nc2cccc(/C=C(/C#N)C(=O)NC3CC3)c2)cc1,-6.5%,i
NCC1CCN(CCc2ccc(F)cc2)CC1,0.8%,i
CCS(=O)(=O)N(Cc1ccc(Cl)c(Cl)c1)c1c(C)n(C)n(-c2ccccc2)c1=O,0.0%,i
Cc1ccc(NS(=O)(=O)c2cccc(Cl)c2Cl)cc1S(=O)(=O)N(C)C,8.8%,i
O=C(COC(=O)CCSc1ccccc1Cl)Nc1ncc(Cl)cc1Cl,-1.0%,i
Clc1cccc(CSc2nc3ncccc3o2)c1,2.7%,i
O=C(NN1CCOCC1)c1ccn(COc2ccc(Br)cc2)n1,4.6%,i
CCc1ccc(CN(Cc2ccco2)C(=O)c2ccc(OC)cc2)cc1,-9.4%[57.5 µM],39.8µM*
Cc1nc(-c2ccncc2)[nH]c(=O)c1CC(=O)N(C)C1CCCCC1,2.5%,28.2µM*
CCn1cc(C(=O)OCC(=O)Nc2cccc(C(C)=O)c2)c(=O)c2ccc(C)nc21,-34.1%,44.7µM*
COc1cccc(CNC(=O)c2ccc3c(=O)n4nc(Nc5ccccc5)sc4nc3c2)c1,-2.5%,i
Cc1cc2nc(/C(C#N)=C/c3coc4ccccc4c3=O)[nH]c2cc1C,-1.8%,i
COc1ccc(OC)c(NC(=O)NC(C)C(=O)N2CCc3ccccc32)c1 (configuration not stated),-9.2%,i
CCOCCCn1c(=N)c(C(=O)NC(C)c2ccccc2)cc2c(=O)n3cccc(C)c3nc21 (configuration not stated),-20.5%,22.4µM*
CC1(C)CC(=O)C2=C(C1)NC(Nc1nc3ccccc3o1)=NC2c1cccc(Cl)c1 (configuration not stated),0.8%,i
SMILES,UDG counter,AID inh
Cn1c(SCC(=O)NCc2ccco2)nnc1-c1ccc2c(c1)OCCO2,2.2%,i
CCOc1cc(Br)c(C2C(C#N)=C(N)Oc3cc4c(cc32)OCO4)cc1OCC (configuration not stated),-23.4%,i
CC(CNC(=O)c1sc2ncccc2c1-n1cccc1)c1ccccc1 (configuration not stated),-17.3%,79.4µM*
CCOC(=O)c1ccc(/C=C/c2ccccn2)cc1,-4.5%,i
CS(=O)(=O)Cc1ccc(CNCc2cccc3ccccc23)cc1,-0.3%,i
Cc1cccc(N2CCN(C(=O)C(C)n3nc(C)n4c(cc5occc54)c3=O)CC2)c1C (configuration not stated),-18.2%,u
Cc1ccc(-c2nc3c(c(SCC(=O)N(C)c4ccccc4)n2)Cc2c(CO)cnc(C)c2O3)cc1,2.9%,u
COCCNC(=O)c1cc2c(Cl)nc3ccc(C)cc3c2s1,7.8%,u
Cc1ccc(Cc2c(C)nc3c(-c4ccccc4)c(C)[nH]n3c2=O)cc1,-4.8%,i
CCOC(=O)c1cccc(Nc2nc(C(=O)OCC)nc3ccccc23)c1,6.9%,i
CCOc1ccc(-n2c(Cc3ccccc3)nnc2SCc2nc(-c3cccs3)no2)cc1,u,31.6µM*
Cc1ccc(C(=O)/C=C/c2c(C)n[nH]c2C)cc1C,-4.9%,i
CCc1ccc(NC(=O)C2CCCN(S(=O)(=O)c3ccc(F)cc3)C2)cc1 (configuration not stated),-0.7%,i
Cc1ccc2[nH]cc(C(C(=O)O)N3CCN(Cc4cccc(Cl)c4)CC3)c2c1 (configuration not stated),-8.2%,i
O=C(Cn1cnc2nc3c(cc2c1=O)CCCC3)N1CCN(c2cccc(C(F)(F)F)c2)CC1,-8.1%,i
Cc1cc(S(=O)(=O)C(CNC(=O)COc2ccccc2)c2cccs2)ccc1F (configuration not stated),0.4%,i
Cc1ccc(CN(Cc2ccco2)C(=O)COc2cccc(C)c2C)o1,-7.8%[57.5 µM],39.8µM*
CC1Cc2ccccc2N1S(=O)(=O)c1nnc(NC(=O)c2ccccc2Br)s1 (configuration not stated),6.7%,44.7µM*
O=C1C(=C2SCCS2)CCc2ccccc21,-20.8%,i
CCn1cc2nc(SCc3cccc(C)c3)n(CCc3ccccc3)c(=O)c2n1,-23.2%,35.5µM*
O=C(O)CC(c1ccncc1)c1c[nH]c2ccccc12 (configuration not stated),-18.7%,i
COc1cccc(N2CCN(C(=O)CCS(=O)(=O)c3ccc4c(c3)CC(=O)N4C)CC2)c1,u,i
Oc1ccc(-c2nc(-c3cc(F)ccc3F)cs2)cc1,-5.9%,i
COc1ccccc1CN1CCC(CNC(=O)c2cnn(-c3ccc(Cl)cc3)c2C2CCN(C(=O)OC(C)(C)C)CC2)CC1,u,44.7µM*
Clc1cccc(CSc2cccc3cccnc23)c1,-2.8%,25.1µM*
SMILES,UDG counter,AID inh
Cc1ccc(-c2cc3ccccn3c2C=O)cc1C,-9.6%,i
CCN(CC)S(=O)(=O)c1cc(-c2nnc(Nc3ccc(OC)c(C(N)=O)c3)c3ccccc23)ccc1C,u,35.5µM*
C=CCSc1nnc(NC(=O)c2cc(=O)c3ccc(Br)cc3o2)s1,4.9%,i
Cc1ccc(-c2cc(C(=O)O)c3cccc(Cl)c3n2)o1,1.2%,i
O=C(CN1CCN(CC(=O)Nc2ccccc2C(=O)c2ccccc2)CC1)Nc1ccc(F)cc1,-1.3%,i
Cc1ccc(Cl)cc1N1CCN(C(=O)Cn2cnc3nc4c(cc3c2=O)CCCC4)CC1,u,39.8µM*
Cc1nc2c(-c3ccccc3)c(C)[nH]n2c(=O)c1Cc1ccc(C(C)C)cc1,79.4µM*,i
Cc1nc2nc(SCC(=O)NCc3ccccc3Cl)nn2c(C)c1Cc1ccccc1,0.2%,u
Cc1ccc(-c2nnc(Nc3ccc(Cl)c(Cl)c3)c3ccccc23)cc1S(=O)(=O)N(C)C,-16.0%,i
Cc1ccc(Cn2ccnc2SCC(=O)Nc2ccc3c(c2)OCO3)cc1,u,79.4µM*
COc1ccccc1C(=O)Nc1ccc(OCc2cc(=O)n3cccc(C)c3n2)cc1,9.0%,i
CCn1cc2nc(SCc3cccc(C(F)(F)F)c3)n(CCc3ccccc3)c(=O)c2n1,-13.8%,u
CN(CCCNC(=O)c1cc2c(Cl)nc3ccccc3c2s1)Cc1ccccc1,-7.4%,22.4µM*
COC(=O)C1CCN(S(=O)(=O)c2cc3c4c(c2)CC(=O)N4CCC3)CC1,0.0%,i
CCc1ccccc1Nc1nn2c(=O)c3ccc(C(=O)NCc4cccs4)cc3nc2s1,-19.1%,31.6µM*
Cc1ccc(C)c(-c2csc(-c3nc(-c4ccccc4)cs3)n2)c1,-11.2%,i
COc1ccc(-c2cc(C)no2)cc1S(=O)(=O)N1CCCC(C)C1 (configuration not stated),-9.4%,i
COC(=O)c1ccc(/C=C(/C#N)C(=O)Nc2cccc(OC)c2)cc1,-2.3%,i
COc1cc(CCNC(=O)c2cc(=O)c3ccccc3o2)ccc1OC(F)F,-0.5%,i
